From PubChem BioAssay AID2107 (National Center for Advancing Translational Sciences (NCATS), 2009)
Out of some 240,000 compounds screened, about 20 (0.008%) were called active. Not shown: some 1% with an inconclusive outcome. The call rests on the fitted dose curve; in most records, active means well fitted inhibition curve with a large enough effect; inconclusive means small, poorly fitted or top-dose-only effect, or effect the other way; inactive means flat fitted curve, though single readings scatter. These entries were drawn from the full list.

Each compound was assayed against Alpha-galactosidase A (Homo sapiens) (UniProt P06280) (assay: qHTS Assay for Inhibitors and Activators of Human alpha-Galactosidase From Spleen Homogenate). Settings: 4MU-alpha-Gal fluorescence, 40 min; series mostly up to 80 µM.
Text: NIH Chemical Genomics Center [NCGC] NIH Molecular Libraries Probe Production Centers Network [MLPCN] MLPCN Grant: R03 MH084842-01 Assay Submitter (PI): Wei Zheng NCGC Assay Overview: Alpha-galactosidase is a homodimeric glycoprotein that hydrolyzes the terminal alpha-galactosyl moieties from glycolipids and glycoproteins. Deficiency of this enzyme results in Fabry Disease with progressive accumulation of globotriaosylceramide and other glycosphingolipids in vascular endothelial cells that causes renal failure, myocardial infarction and stroke, and premature death in patients. It has been reported that the improper folding and trafficking of alpha-galactosidase resulting from genetic mutations may account for a significant number of Fabry patients. […] We optimized this alpha-galactosidase assay in 1536-well plate format for identification of novel small molecule inhibitors or activators with structures other than the sugar analogs in order to develop new pharmacological chaperones. In particular, this assay is directed towards discovering compounds active in more natural setting, tissue homogenate, that may have been missed by screens of the purified enzyme under more stringent conditions.
NCGC Assay Protocol Summary: This is a fluorogenic enzyme assay with 4-methylumbelliferyl-alpha-D-galactopyranoside as the substrate and human spleen homogenate containing alpha-galactosidase as the enzyme preparation. Upon hydrolysis of this fluorogenic substrate, the resulting product, 4-methylumbelliferone (which excites at 365 nm and emits at 440 nm) can be detected by a fluorescence plate reader. Data were normalized to the controls for basal activity (without enzyme) and 100% activity (with enzyme). The AC50 values were determined from concentration-response data modeled with the standard Hill equation. Assay buffer: 50 mM citric acid (titrated with potassium phosphate to pH 5.0), 0.01% Tween-20 (pH 5.0 is an optimal condition for this enzyme assay) 1536-well assay protocol for the alpha-galactosidase from human spleen homogenate: (1) Add 2 ul/well spleen homogenate (1 ug) (2) Add 23 nL compounds in DMSO solution. The final titration was 0.5 nM to 58 uM. (3) Add 2 ul of substrate (1 mM final) (4) Incubate at 37C for 40 min (5) Add 2 ul stop solution (1M NaOH and 1M Glycine mixture, pH 10) (6) Detect the assay plate in a ViewLux plate reader (PerkinElmer) with Ex=365 nm and Em=440nm. Keywords: Alpha-galactosidase, Fabry Disease, pharmacological chaperone, chaperone therapy, high throughput screening, alpha- galactosidase inhibitor, MLSMR, MLSCN, NIH Roadmap, qHTS and NCGC

Alpha-galactosidase A (Homo sapiens), sequence (P06280 32-429 limits assumed): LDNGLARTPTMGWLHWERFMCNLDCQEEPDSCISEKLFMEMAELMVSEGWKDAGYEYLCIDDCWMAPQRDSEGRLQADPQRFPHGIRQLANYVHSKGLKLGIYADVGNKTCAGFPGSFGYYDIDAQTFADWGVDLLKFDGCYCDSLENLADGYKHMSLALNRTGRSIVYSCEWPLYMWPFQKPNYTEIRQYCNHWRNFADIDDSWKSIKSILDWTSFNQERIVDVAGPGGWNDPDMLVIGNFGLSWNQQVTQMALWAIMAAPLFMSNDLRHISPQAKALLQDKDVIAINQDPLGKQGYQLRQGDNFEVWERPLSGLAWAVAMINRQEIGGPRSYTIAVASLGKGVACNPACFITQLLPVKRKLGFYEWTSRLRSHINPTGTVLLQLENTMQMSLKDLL

Activity change, negative = inhibition, inactive:
CSc1ccc(S(=O)(=O)Nc2cccc(F)c2)cc1, COC(=O)c1ccc(C(NC(=O)OCc2ccccc2)/C(F)=C/[C@@H](C)C(=O)O)cc1 (stereo partly drawn), Cc1ccc(-c2csc(N(Cc3ccco3)C(=O)c3cccs3)n2)cc1, O=C(Nc1cc(C(=O)Nc2ccc(S(=O)(=O)O)cc2)cc(C(=O)Nc2ccc(S(=O)(=O)O)cc2)c1)Nc1cc(C(=O)Nc2ccc(S(=O)(=O)O)cc2)cc(C(=O)Nc2ccc(S(=O)(=O)O)cc2)c1, Cc1ccccc1OCCC(=O)OCC(=O)NC(C)c1ccccc1 (stereo not drawn), CC[C@H](C)[C@H](NC(=O)[C@H](Cc1ccc(O)cc1)NC(=O)[C@@H](NC(=O)[C@H](CCCN=C(N)N)NC(=O)[C@@H](N)CC(=O)O)C(C)C)C(=O)N[C@@H](Cc1cnc[nH]1)C(=O)N1CCC[C@H]1C(=O)N[C@@H](Cc1ccccc1)C(=O)O, CC(=O)Nc1ccc(S(=O)(=O)N2N=NC3C2C2CC4C3(CN(C(=O)OC(C)(C)C)S4(=O)=O)O2)cc1 (stereo not drawn), CSCCC(NC(=O)c1cc([N+](=O)[O-])cc([N+](=O)[O-])c1)c1nc2ccccc2[nH]1 (stereo not drawn), CCOc1c2ccc(C(=O)NC3CCCc4ccccc43)cc2nn1CC (stereo not drawn), Cc1cc(C)c(NC(=O)C[N+](C)(C)CC(O)COc2cccc3ccccc23)c(C)c1 (stereo not drawn), CCOC(=O)Cc1csc(SCc2cc(=O)oc3cc(O)ccc23)n1, CC1(C)CC(=O)c2cnc3nc4ccccc4n3c2C1, COCC1CCCN(Cc2cn[nH]c2-c2cc3ccccc3o2)C1 (stereo not drawn), Cc1cc(Cl)ccc1C(=O)C1CCCN(C(=O)CCN2CCCO2)C1 (stereo not drawn), CC(C)Cn1c(N)c(C(=O)COC(=O)CN2C(=O)C3CC=CCC3C2=O)c(=O)n(C)c1=O (stereo not drawn), O=C(NNc1ccccc1Cl)C(O)(c1cccc(C(F)(F)F)c1)c1cccc(C(F)(F)F)c1, O=C(NCc1ccccn1)[C@]1(C(F)(F)F)C[C@H](CCc2ccccc2)CCCO1, Cc1cccc(C)c1N1CCN(S(=O)(=O)N2CCCCC2)CC1, Cc1cccc2nc(CSc3nc4[nH]ncc4c(=O)n3-c3cccc(Cl)c3)cc(=O)n12, N#Cc1ncc(C(F)(F)F)cc1Oc1cccnc1, CNC(=O)[C@]1(C(F)(F)F)C[C@H](CCc2ccccc2)CCCO1, COc1ccc(C[C@H](C(=O)O)N2C(=O)c3ccc(C(=O)O)cc3C2=O)cc1, Cc1ccccc1N(C(=O)Cc1cccs1)C(C(=O)NC1CCCCC1)c1cn(C)nc1C (stereo not drawn)
